Screening data from PubChem BioAssay.
Giardia kill = Small Molecules that selectively kill Giardia lamblia: qHTS; activity change, % at 7.66 µM, hits read low; Giardia lamblia trophozoite viability; AID 540267, 2011; hit rate 0.15% among 340,000; in the data active = activity change below about -80%; inconclusive = between about -30% and that limit;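 note: parasites exposed to compound for two days anaerobically before the ATP read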
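ATP-content bioluminescence gauges trophozoite survival. Cells (100/well) receive compound and incubate anaerobically for 48 hrs at 37 deg C; detection reagent follows for 15-30 min at room temperature.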
ELG1 DNA repair = qHTS screen for small molecules that inhibit ELG1-dependent DNA repair in human embryonic kidney (HEK293T) cells expressing luciferase-tagged ELG1. HEK293T ELG1-luciferase reporter, luminescence, 16 h; DNA damage induced by 5-fluorouridine. Potency, µM (doses to about 46.1 µM), inactives show at the top dose activity change, negative = inhibition, most hits filed as inhibitors. hit rate 2.3% among 330,000. AID 504467, 2011; note: potency is the fitted concentration of half-maximal effect; nearly all actives have a fitted effect of over 55% in size
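Reporter activity after DNA damage by 5-fluorouridine is monitored. Compound-treated cells incubate 16 hr at 37 °C, then ONE-Glo is added for 30 min before luminescence reading.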
TDP1 block = qHTS Assay for Inhibitors of Tyrosyl-DNA Phosphodiesterase (TDP1) | hit rate 0.28% among 350,000 | Potency, µM (highest dose often 130 µM), inactives show at the top dose activity change, negative = inhibition, actives largely listed as inhibitors | recombinant TDP1, AlphaScreen DNA substrate cleavage; note: potency is the fitted concentration of half-maximal effect; nearly all actives have a fitted effect of over 40% in size
Target sequence (Q9NUW8 whole entry, looked up): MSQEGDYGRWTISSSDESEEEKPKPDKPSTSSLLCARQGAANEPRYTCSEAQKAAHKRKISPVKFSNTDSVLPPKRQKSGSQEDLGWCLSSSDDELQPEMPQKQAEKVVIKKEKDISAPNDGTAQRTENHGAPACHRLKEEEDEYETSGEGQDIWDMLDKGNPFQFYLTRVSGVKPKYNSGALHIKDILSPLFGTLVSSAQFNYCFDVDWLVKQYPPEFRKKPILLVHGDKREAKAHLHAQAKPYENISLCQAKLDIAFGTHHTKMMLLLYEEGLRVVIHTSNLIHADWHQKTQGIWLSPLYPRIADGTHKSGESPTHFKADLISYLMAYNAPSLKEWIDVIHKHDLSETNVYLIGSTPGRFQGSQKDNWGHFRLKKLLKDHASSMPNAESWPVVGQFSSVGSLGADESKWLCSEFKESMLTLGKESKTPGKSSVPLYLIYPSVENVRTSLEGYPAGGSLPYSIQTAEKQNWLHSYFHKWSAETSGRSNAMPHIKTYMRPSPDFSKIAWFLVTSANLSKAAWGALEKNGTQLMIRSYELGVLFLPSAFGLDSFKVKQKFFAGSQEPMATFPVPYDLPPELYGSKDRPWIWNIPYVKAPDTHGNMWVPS
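E. coli-derived human Tdp1, 1 nM final. Cpd preinc 15 min RT; substrate 15 nM final, 5 min RT; AS bead mix 10 ug/ml final, 10 min RT. Signal loss = tyrosine-FITC cleavage. No-enzyme wells = max signal.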
DT40 TDP1 no CPT = qHTS for Inhibitors of human tyrosyl-DNA phosphodiesterase 1 (TDP1): qHTS in cells in absence of CPT; AID 686978, 2013; hit rate 15% among 420,000; DT40 Tdp1-/- hTDP1 cells, no CPT, ATP luminescence, 48 h; Potency, µM (highest dose often 46.2 µM), for inactives: at the top dose activity change, negative = growth inhibition, hits mostly inhibitors; note: potency is the fitted concentration of half-maximal effect; nearly all actives have a fitted effect of over 55% in size
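Camptothecin absent (DMSO only). Human TDP1-complemented DT40 knockout cells, 400 cells/well, 37 °C for minimum 48 hr; ATP measured via CellTiter-Glo, 30 min dark incubation, luminescence.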
IL1B secr inh = qHTS for Inhibitors of Inflammasome Signaling: IL-1-beta AlphaLISA Primary Screen. THP-1 LPS/ATP IL-1B secretion, AlphaLISA, 16 h; active compounds read low. activity change, % at 57.5 µM. hit rate 4.7% among 360,000. AID 743279, 2014; in the data active = activity change below about -50%; inconclusive = mostly about -30% to -49%
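THP-1 cells pretreated 1 hr with compounds (up to 57.5 uM final), then stimulated with LPS (250 ng/mL final) plus ATP (1.25 mM final); secreted IL-1B measured by AlphaLISA after 16 hr, decreased signal indicating inhibition.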
TDP1 cell CPT = qHTS for Inhibitors of human tyrosyl-DNA phosphodiesterase 1 (TDP1): qHTS in cells in presence of CPT. Potency, µM (titrated, usually from 46.2 µM), without a hit: top-dose activity change, negative = growth inhibition, most hits filed as inhibitors. AID 686979, 2013. hit rate 12% among 420,000. chicken DT40 Tdp1-/-;hTDP1 cells + 20 nM CPT, ATP luminescence, 48 h; note: potency is the fitted concentration of half-maximal effect; nearly all actives have a fitted effect of over 55% in size
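Cell growth measured by CellTiter-Glo luminescence after a minimum 48 h, 37 C compound exposure with 20 nM CPT in Tdp1-knockout DT40 cells stably expressing hTDP1, seeded 400/well; qHTS titration format.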
* marks the source's active call; other numbers are inactive results; i = inactive; ? = inconclusive; / = not tested or not shown; ! = not active in a repeat; [ ] = another dose, or the depositor's remark. A selection: hits, their analogues and other compounds. The true share with any hit is near 19%. Unless noted, calls come from the whole dose curve; as a rule, active = well fitted curve in the direction sought with a large enough effect; inconclusive = small, poorly fitted or top-dose-only effect, or another doubt; inactive = no such curve, though single readings can be large; an effect the other way counts as inactive or inconclusive. % is set by controls: 0 for no effect and ±100 for the full control effect.

SMILES	Giardia kill	ELG1 DNA repair	TDP1 block	DT40 TDP1 no CPT	IL1B secr inh	TDP1 cell CPT
COc1ccc(-c2ccc([C@H]3[C@H]4C=CC[C@@H](C)[C@@H]4C(=O)N3Cc3ccccc3)c(F)c2)cc1C	11.7	-17.8%	-2.4%	14.6µM*	10.7	14.6µM*
COc1cc(C2c3c([nH]c(=O)[nH]c3=O)Nc3ccc4ccccc4c32)ccc1O (stereo not given)	?	10.1%	-9.2%	-15.2%	-97.0*	-13.2%
Cc1ccc(C(O)CN2C3=NCCN3c3ccccc32)cc1 (stereo not given)	2.8	3.5%	9.6%	16.4µM*	-9.9	23.1µM*
Fc1ccc(CN2C3=NCCN3c3ccccc32)cc1	4.5	9.5%	/	?	-7.1	-13.8%
CCC1CN(CCNC(=O)C2CCCCN2C)Cc2cc(OC)ccc2O1 (stereo not given)	/	/	/	-7.2%	/	3.9%[9.04 µM]
COc1cc(-c2cc(NC(C)=O)c3ncc(-c4ccccc4)n3c2)cc(OC)c1OC	/	/	/	?	-60.4*	?
O=C(O)COc1ccc(/C=N/n2c(COc3ccccc3)nc3ccccc3c2=O)cc1	-2.1	?	2.7%	?	-8.7	-24.2%
CCOc1ccc(C(C)=O)cc1CSC(=N)N	7.1	-11.6%	0.0%	20.6µM*	3.6	?
CCOc1ccc(S(=O)(=O)N2CCCCC2)cc1NC(=O)Cc1cc(OC)c(OC)c(OC)c1	/	/	/	-19.2%	11.1	-13.5%
O=C(O)c1cccc2c1Cc1cc(Cl)ccc1-2	0.2	/	/	-21.5%	8.8	?
COc1ccc(/C=N/NC(=O)c2cc3cc(OC)c(OC)cc3[nH]2)cc1	-8.1	-27.8%	/	-23.6%	-50.6*	?
Cc1ccccc1Cn1cnc2ccccc2c1=O	2.3	-0.8%	5.3%	-12.8%	11.0	21.1%
CCOC(=O)N1CCN(S(=O)(=O)N2CCCC(C(=O)NCCCN3CCCCC3CC)C2)CC1 (stereo not given)	9.1	6.5%	2.3%	3.2%	12.7	-3.1%
Cc1ccc(CN(C)C(=O)CN2C(=O)NC(c3ccccc3)(c3ccccc3)C2=O)c(C)c1	-27.5	?	2.6%	16.4µM*	-62.8*	?
COc1ccc(/C=N/NC(=O)c2nc(-c3ccccc3)n(-c3ccccc3)n2)cc1	-16.7	-23.9%	4.6%	2.9%	-1.6	10.1%
CCc1cccc2c1Sc1ccccc1CC2N1CCNCC1 (stereo not given)	8.2	/	/	16.4µM*	-92.5*	16.4µM*
CC(C)CCn1c2ccccc2c2cc(CC(N)=O)ccc21	-17.8	2.2%	0.0%	23.1µM*	-11.2	?
CC(=O)Nc1ccc2c(c1)nc(CCN1CCN(c3ccccn3)CC1)n2C	14.6	0.9%	/	-1.7%	-21.4	2.6%
O=S1(=O)CCO[C@H]2Cc3ccccc3[C@H]2N1Cc1cccc(F)c1	-0.6	-4.8%	/	-3.7%	14.9	20.6µM*!
Fc1ccc(SCCc2ccncc2)cc1	9.4	-7.3%	-2.1%	18.4µM*!	1.3	?
CCOC(=O)C1=CCN(S(=O)(=O)c2ccccc2C)C1c1cccc(C)c1 (stereo not given)	/	/	/	?	0.0	?
CCN(CC)C(=O)COc1ccc2oc(C)c(C(=O)OC(C)C)c2c1	7.4	?	-2.3%	16.4µM*	27.8	?
CCOc1ccc(C(=O)NCCn2cc(SCC(=O)Nc3ccc4c(c3)OCCO4)c3ccccc32)cc1	/	/	9.7%	?	/	?
CC(=O)Nc1ccc(S(=O)(=O)Oc2cccc(N3C(=O)C4CC=CCC4C3=O)c2)cc1 (stereo not given)	-8.6	23.1µM*	0.0%	20.6µM*	50.5	?
